Test results as given in PubChem BioAssay AID894 (National Center for Advancing Translational Sciences (NCATS), 2007).
Among all 150,000 compounds or so, about 6,500 (4.3%) were called active. Not shown: some 12% with an inconclusive outcome. The full list was thinned out, with actives kept by preference. Unmarked numbers belong to inactive results. Calls follow the shape of the dose curve; as a rule, active = well fitted inhibition curve with a large enough effect (not every such curve was filed as active); inconclusive = small, poorly fitted or top-dose-only effect, or another doubt; inactive = no such curve, though single readings can be large or run the other way.

Biological target: 15-hydroxyprostaglandin dehydrogenase [NAD(+)] (Homo sapiens) (UniProt P15428)
Test: qHTS Assay for Inhibitors of HPGD (15-Hydroxyprostaglandin Dehydrogenase)
Conditions: purified HPGD, NADH fluorescence kinetic, PGE2 substrate; activity change, negative = inhibition: active compounds read low
Description: Human 15-Hydroxyprostaglandin dehydrogenase (HPGD) catalyzes the inactivation of prostaglandin E2, and plays a major role in cancer biology by antagonizing the oncogenic potential of cyclooxygenase type 2 (COX2). Assays are available, based on absorbance/fluorescence increase of NADH with the substrate 15-OH prostaglandin E2. References 1. Myung SJ, Rerko RM, Yan M, Platzer P, Guda K, Dotson A, Lawrence E, Dannenberg AJ, Lovgren AK, Luo G, Pretlow TP, Newman RA, Willis J, Dawson D, Markowitz SD. 15-Hydroxyprostaglandin dehydrogenase is an in vivo suppressor of colon tumorigenesis. […] 2. Yan M, Rerko RM, Platzer P, Dawson D, Willis J, Tong M, Lawrence E, Lutterbaugh J, Lu S, Willson JK, Luo G, Hensold J, Tai HH, Wilson K, Markowitz SD. 15-Hydroxyprostaglandin dehydrogenase, a COX-2 oncogene antagonist, is a TGF-beta-induced suppressor of human gastrointestinal cancers. Proc Natl Acad Sci U S A. 2004 Dec 14;101(50):17468-73. 3. Yang L, Amann JM, Kikuchi T, Porta R, Guix M, Gonzalez A, Park KH, Billheimer D, Arteaga CL, Tai HH, Dubois R, Carbone DP, Johnson DH. Inhibition of Epidermal Growth Factor Receptor Signaling Elevates 15-Hydroxyprostaglandin Dehydrogenase in Non-Small-Cell Lung Cancer. Cancer Res. 2007 Jun 15;67(12):5587-5593. Inhibition of HPGD activity was screened by utilizing prostaglandin as an electron donor and NAD+ as an electron acceptor/cofactor. An increase in the fluorescence intensity due to conversion of NAD+ to NADH was used to measure the enzyme activity. NIH Chemical Genomics Center [NCGC] Structural Genomics Consortium [SGC]
Buffer: 50 mM Tris-HCl, 0.01% Tween 20, pH 8. Enzyme Buffer: 50 mM Tris-HCl, 0.5 mM NAD+ and 0.01% Tween 20, pH 8. Reagents/Controls: Buffer in columns 3 and 4 as negative control (no enzyme). Substrate/cofactor solution: 1 mM NAD+ and 30 uM prostaglandin (Sigma, prostaglandin E2, # P5640) final concentrations dispensed throughout the plate. Enzyme: 20 nM HPGD final concentration in columns 1, 2, 5-48. Column 1 and 2 is neutral (100% activity). A titration of control inhibitor GW5074 (G6416 Sigma-Aldrich, St. Louis, MO) top concentration 10 mM in DMSO, then 1:2 dilution for a total of 16 concentrations in duplicate) was pin-transferred into column 2. Assay Steps: Three uL of enzyme were dispensed to 1536-well Greiner black solid bottom plates. Compounds and control inhibitor (23 nL) were transferred via Kalypsys PinTool. The plates were incubated for 15 min at room temperature, and then 1 uL of substrate/cofactor solution was added to start the reaction. The plates were immediately transferred to and read 5 times every 30 seconds on ViewLux High-throughput CCD imager (Perkin-Elmer) using 360 nm excitation and 450 nm emission fluorescence protocol. The fluorescence intensity difference between the last and the first time points was used to compute reaction progress.
% is scaled to controls: 0 for no effect and ±100 for the full control effect; potency is read from the fitted curve at half-maximal effect.

Chain of 15-hydroxyprostaglandin dehydrogenase [NAD(+)] (Homo sapiens) (P15428 whole entry, looked up): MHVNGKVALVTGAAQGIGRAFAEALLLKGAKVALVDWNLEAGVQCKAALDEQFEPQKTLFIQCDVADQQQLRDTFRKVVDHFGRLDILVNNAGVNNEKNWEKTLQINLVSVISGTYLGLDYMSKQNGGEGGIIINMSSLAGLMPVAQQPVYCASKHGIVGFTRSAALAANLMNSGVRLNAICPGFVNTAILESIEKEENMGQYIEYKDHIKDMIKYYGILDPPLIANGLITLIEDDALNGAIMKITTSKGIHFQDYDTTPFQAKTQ

Point of comparison: `CCOC(=O)NCc1ccc2c(c1)OCO2`, activity change, negative = inhibition -9.86%. Against it:
- CCCc1cc(=O)[nH]c(SCC(=O)N2CCN(S(=O)(=O)c3ccc(C)cc3C)CC2)n1 — higher, -0.796%
- Cc1ccc2c(CSc3nncs3)cc(=O)oc2c1 — lower, -18.3%
- CCCc1cc(=O)[nH]c(SCC(=O)OCc2ccccc2)n1 — lower, -12.3%
- CCCc1cc(=O)n2[nH]c(SCc3ccccc3)nc2n1 — lower, -15.8%
- CCCCN1C(=O)CCC(C(=O)O)C1c1ccc(OC)cc1 (stereo not drawn) — higher, -3.29%
- CCc1cccc(NC(=O)CCC(=O)O)c1 — higher, 6.1%
- COc1ccc2c(CC(=O)OCC(=O)Nc3ccccc3[N+](=O)[O-])coc2c1 — lower, -21.4%
- COc1cc(OC)cc(C(=O)Nc2ccc(S(=O)(=O)Nc3cc(C)on3)cc2)c1 — lower, -20.6%
- Cc1cc(NS(=O)(=O)c2ccccc2)no1 — lower, -11.9%
- COc1ccc2nc(Nc3nc(-c4cc5ccccc5oc4=O)cs3)sc2c1 — lower, -10.8%
- C/C(=N\NS(=O)(=O)c1ccc(Cl)cc1)c1ccc(NC(=O)c2ccco2)cc1 — lower, -18.3%
- O=C(CN1C(=O)c2ccccc2S1(=O)=O)N1CCc2ccccc21 — lower, -12.2%
- Nc1nnc(SCCN2C(=O)c3ccccc3S2(=O)=O)s1 — lower, -12.2%
- CCCCC/C=C\C/C=C\CCCCCCCCCC(=O)NCC(=O)O — higher, -8.47%
- Cc1cccc(-c2nc3ccccc3c(=O)n2NC(=O)Cc2ccc(Cl)cc2)c1 — higher, -9.37%
- CCCCc1cc2c(s1)CCCC/C2=N/O — lower, -24.8%
- CC(C)NC(=O)CSc1ccccc1C(=O)NCc1ccc2c(c1)OCO2 — higher, -1.41%
- COc1ccc(CNC(=O)CCn2cccc2)cc1 — lower, -21.6%
- Cc1cccc(N2C(=O)SC(N(CC(=O)O)c3cccc(C)c3)C2=O)c1 (stereo not drawn) — lower, -14.2%
- Cc1cccc(N2C(=O)C3C(c4ccccc4)OC4(C(=O)c5ccccc5C4=O)C3C2=O)c1 (stereo not drawn) — higher, -4.94%
- O=c1c2c(ncn1Cc1ccccc1)nc1n2CCC1 — lower, -17.9%
- COc1ccc(-c2csc(NC(=O)COC(=O)Cc3ccc(Cl)cc3Cl)n2)cc1 — higher, -9.05%
- O=C(Nc1cn(-c2ccccc2)nc1-c1ccccc1)c1ccccc1 — higher, -2.03%
- CN(CC(=O)NC1CCCCC1)S(=O)(=O)c1ccc(Br)s1 — higher, -1.92%
- O=C(NC1CCCC1)C(NS(=O)(=O)c1ccc(Br)s1)c1ccccc1 (stereo not drawn) — higher, -1.61%
- O=C(COC(=O)c1c2c(nc3ccccc13)/C(=C\c1cccs1)CCC2)Nc1ccccc1Cl — lower, -25.4%
- C=CCN1c2ccccc2[C@]23C[C@@H](C(=O)OC)N(S(=O)(=O)c4ccc([N+](=O)[O-])cc4)C2=NC(C(=O)OC)=C(C(=O)OC)[C@H]13 — lower, -18.4%
- COc1cc(/C=C(/NC(=O)c2ccc(Cl)cc2Cl)C(=O)O)cc(OC)c1OC — higher, -5.89%
- O=C(O)c1cccc(S(=O)(=O)NCCO)c1 — higher, -3.87%
- COC(=O)c1nc2ccccc2s1 — higher, 0.316%
- COc1ccc(NS(=O)(=O)c2ccc(NC(=S)NC(=O)CC(C)C)cc2)cc1 — lower, -14.4%
- O=C(Nc1nc2cc3c(cc2s1)OCCO3)c1cccc(S(=O)(=O)N2CCOCC2)c1 — lower, -10.8%
- CC(=O)NC1=NN(C(C)=O)C(C)(CCS(=O)(=O)c2ccc(Cl)c(Cl)c2)S1 (stereo not drawn) — higher, -9.18%
- CCCCN1C(=O)c2ccc(C(=O)Nc3ccc(S(=O)(=O)N(C)C)cc3)cc2C1=O — lower, -11.6%
- CCCc1nc(SCC(=O)Nc2ccccc2OC)c2c(=O)n(C)c(=O)n(C)c2n1 — higher, -0.308%
- CCCNC(=O)c1ccccc1NC(=O)CSCc1ccc(OC)cc1 — higher, -5.31%
- COc1cccc(NC(=S)NC(=O)c2c(Cl)c(C)nn2C)c1 — lower, -18.7%
- Cc1sc2nc(CC(N)=O)[nH]c(=O)c2c1-c1ccccc1 — higher, 1.92%
- O=C(Cn1nnc(-c2ccccc2)n1)NCc1ccc2c(c1)OCO2 — lower, -12.6%
- O=C(CNS(=O)(=O)c1ccc(Br)s1)NCc1ccc2c(c1)OCO2 — higher, -7.58%
- Cn1cc(CCC(=O)NCc2ccc3c(c2)OCO3)c2ccccc21 — lower, -17.1%
- OC[C@H]1O[C@@H](n2cnc3c(NC4CCCC4)ncnc32)[C@H](O)[C@H]1O — higher, -4.78%
- CCCCC(NS(=O)(=O)c1ccc(C)cc1)C(=O)Oc1ccc2c3c(c(=O)oc2c1)CCC3 (stereo not drawn) — higher, -8.04%
- Cn1c(=O)c(Sc2ccc(Cl)cc2)c(O)c2ccccc21 — lower, -12.7%
- CC(C)OCCCNC(=O)c1cc(Sc2ccc(F)cc2)nc2ccccc12 — lower, -12.9%
- COc1cccc(NC(=O)c2nn(C34CC5CC(CC(C5)C3)C4)cc2[N+](=O)[O-])c1 — higher, -4.79%
- Cc1ncn(C23CC4CC(CC(O)(C4)C2)C3)n1 — higher, -6.48%
- O=C(COC(=O)c1cc2c(s1)CCCC2)NCc1ccccc1Cl — higher, -9.08%
- COc1ccc(CC(=O)N/N=C(\C)c2ccccn2)cc1 — higher, -4.24%
- Cc1ccc(S(=O)(=O)N2CCC(C(=O)N[C@@H](C)C(=O)NCc3ccco3)CC2)cc1 — higher, -1.88%
- S=C(NCCCc1cnc[nH]1)NCCCN(Cc1ccc(Cl)c(Cl)c1)c1ccc(Br)cn1 — higher, -8.19%
- COC(=O)c1ccc(NC(=O)Nc2ccc(C)cc2)cc1 — lower, -17.3%
- Cc1ccc(C(=O)CNc2ccc(F)cc2)cc1 — lower, -25.3%
- Cc1ccc(-n2[nH]c(C)c(/C=N/NC(=O)c3cccc([N+](=O)[O-])c3)c2=O)cc1C — lower, -25.4%
- Cc1sc2ncnc(Sc3nc4ccccc4s3)c2c1C — lower, -10.4%
- CCOc1ccc(N2C(=O)CC(N(O)c3ccccc3)C2=O)cc1 (stereo not drawn) — higher, -7.04%
- CCOC(=O)c1ccc(N2C(=O)CC(N(C)Cc3ccccc3)C2=O)cc1 (stereo not drawn) — higher, -4.27%
- CC1CN(S(=O)(=O)c2ccc(C(=O)NN3CCN(C)CC3)cc2)CC(C)O1 (stereo not drawn) — higher, -9.75%
- Cc1ccc(C(C)C)cc1OCCN1CCCC1 — higher, 7.86%
- Cc1ccc(Cl)cc1-c1ccc(/C=N/n2cnnc2)o1 — lower, -18.9%
- Cc1cc([N+](=O)[O-])c(-c2ccc(/C=N/n3cnnc3)o2)cc1Cl — lower, -28.3%
- N#Cc1ccc(C(=O)Nc2nc(-c3cccs3)c(C(=O)C(F)(F)F)s2)cc1 — higher, 3.33%
- COc1ccc(OCc2cccc(C(=O)N3CCCC3)c2)cc1 — lower, -28.1%
- O=C(c1cccc2ccccc12)N1CCN(c2ccccc2F)CC1 — lower, -14.2%
- C/C(=N/NC(=O)c1ccc(Br)o1)c1ccc(C)o1 — lower, -27.2%
- CCCCC/C=C\CC1OC1CCCCCCCC(=O)O (stereo not drawn) — higher, -7.93%
- COC(=O)C/C=C/[C@@H](C)[C@H](NC(=O)OCC(Cl)(Cl)Cl)c1ccccc1 — higher, -2.46%
- COc1ccc(C(=O)Nc2ncc3c(n2)-c2ccccc2CC3)cc1 — lower, -20.4%
- CSc1nc2sc3c(c2c(=O)[nH]1)CCc1ccccc1-3 — higher, -7.61%
- Cc1cccc(C(=O)NCC(=O)OCC(=O)N2CC3(C)CC2CC(C)(C)C3)c1 (stereo not drawn) — higher, -5.91%
- Cn1cccc1/C=N/NC(=O)c1ccc(OC(F)(F)C(F)F)cc1 — higher, -5.18%
- COc1ccc(CCNC(=O)CSc2nnc(-c3cccc(F)c3)o2)cc1OC — lower, -14.4%
- CCN(CC)C(=O)CSc1nnc(-c2cccc(OC)c2)o1 — lower, -11.1%

In the case of `CCCc1cc(=O)[nH]c(SCc2ccc(C#N)cc2)n1`, the Potency is reported as 15.8 µM (active).
For `CCCc1cc(=O)[nH]c(SCc2cc(=O)oc3c(C)c(C)ccc23)n1`, the Potency was 3.55 µM (active).
`COc1cc2ccccc2cc1C(=O)Nc1ccc(S(=O)(=O)Nc2cc(C)on2)cc1` was tested, and the Potency was 20 µM (active).
With `O=C1c2ccccc2S(=O)(=O)N1CC(O)Cn1c2ccccc2c2ccccc21` (stereo not drawn) the Potency was 8.91 µM (active).
For `CCSc1ccccc1C(=O)NCc1ccc(OC)cc1`, the Potency was 2.51 µM (active).
`Cc1cccc(N2C(=O)SC(SC(=Nc3ccccc3)Nc3ccccc3)C2=O)c1` (stereo not drawn) was tested, and the Potency was 14.1 µM (active).
In the case of `O=C(NC1CCCC1)c1ccc(Br)s1`, the Potency is reported as 3.55 µM (active).
In the case of `COc1ccc(S(=O)(=O)Nc2ccc(O)c(Sc3nc4ccccc4s3)c2)cc1`, the Potency is reported as 25.1 µM (active).
`O=C(O)c1cccc(S(=O)(=O)Nc2ccc(O)cc2Sc2nc3ccccc3s2)c1` was tested, and the Potency was 10 µM (active).
With `CCCCCNC(=O)c1cccnc1SCC(=O)Nc1ccccc1OC` the Potency was 10 µM (active).
In the case of `O=C(NCc1ccc2c(c1)OCO2)C12CC3CC(CC(C3)C1)C2`, the Potency is reported as 31.6 µM (active).
For `CC1CCCCN1CC(=O)NCc1ccc2c(c1)OCO2` (stereo not drawn), the Potency was 8.91 µM (active).
`Cc1nc([N+](=O)[O-])nn1C12CC3CC(CC(Br)(C3)C1)C2` was tested, and the Potency was 14.1 µM (active).
With `COC(=O)c1ccc(NCC(=O)c2ccccc2)cc1` the Potency was 17.8 µM (active).
In the case of `CCCCCCC(=O)N(O)C1CC(=O)N(c2ccccc2)C1=O` (stereo not drawn), the Potency is reported as 15.8 µM (active).
For `Cc1cc(-c2ccc(/C=N/n3cnnc3)o2)c([N+](=O)[O-])cc1C`, the Potency was 10 µM (active).
In the case of `COc1c(C(=O)N2CCCC2)ccc2ccccc12`, the Potency is reported as 12.6 µM (active).
In the case of `COc1ccc(-n2c(=S)[nH]c3sc4c(c3c2=O)CCc2ccccc2-4)cc1`, the Potency is reported as 12.6 µM (active).
With `COc1ccc(CN(C(=O)CSc2nnc(-c3ccc(OC)c(OC)c3)o2)c2ccc(F)cc2)cc1` the Potency was 14.1 µM (active).
